# In all, about 1,200 compounds went through this assay and fewer than 10 were called active. Calls follow the shape of the dose curve; as a rule, active = well fitted curve in the direction sought with a large enough effect; inconclusive = small, poorly fitted or top-dose-only effect, or another doubt; inactive = no such curve, though single readings can be large or run the other way. These entries were drawn from the full list.
# Assay: Confirmatory qHTS assay for inhibitors of Activation Induced Cytidine Deaminase (AID): UDG signals
# Conditions: UDG coupled enzyme activity counter-screen; series mostly up to 115 µM
# From the text: Assay Provider (PI) Patricia Gearhart Ph.D.
# National Institute on Aging
# National Institute of Health (NIH), Bethesda, MD
# Assay Provider (PI) Rahul Kohli Ph.D.
# Perelman School of Medicine
# University of Pennsylvania, Philadelphia, PA
# Activation-Induced Deaminase (AID) is a cytosine deaminase which converts cytosine into uracil within stretches of ssDNA. The presence of uracil in DNA initiates a cascade of mutagenic DNA repair to introduce point mutations and DNA double strand breaks. Specific targeting of AID to the immunoglobulin heavy chain loci (Igh) promotes mutagenesis in the antibody variable region for somatic hypermutation (SHM) or switch regions leading to class switch recombination (CSR). However, AID also plays a role in accumulating unnecessary mutations across the genome. Mis-targeting of AID results in the initiation of tumor development and leads to greater drug resistance among cancer cells when continually expressed. To identify an AID inhibitor, a small molecule library will be screened in collaboration with NCATS core facility at NIH. To confirm biological function, inhibitors will be examined in an in vitro murine B-cell activation assay and subsequent secondary validation screens. Top molecules will be further screened to identify inhibitory efficacy against a wild type primary splenocytes assay. Using these approaches, we hope to identify a small molecule with great efficacy and low toxicity for use as a molecular probe to further characterize AID's intricacies, or even as a therapeutic.
# A FRET based analysis of cytosine deamination, was developed to identify potential inhibitors of AID catalytic activity. This screen has two signal output, Read 1 evaluates the AID inhibition response. The second readout (Read 2) evaluates UDG response and is uses as a counterscreen to exclude false positive inhibitors. Inhibition in AID and inactivity in the UDG signal is the desired outcome for this assay.
# SEQUENCE No. (e.g., 1, 2, 3, etc.); […] (e.g., Cells, Incubation, Reagent, etc.); VALUE; DESCRIPTION
# 1a; Reagent; 3 uL; [4/3x] 1 uM AID/2.67 U/mL UDG
# 1b; Reagent; 3 uL; 2 U/mL UDG
# 1c; Reagent; 3 uL; 1 uM AID
# 2a; Compound; 46 nL; Follow-up plates (0.64 uM - 10 mM)
# 2b; Control; 46 nL; ATA ([…] - 10 mM)
# 3; Time; 10 min; incubation at room temperature
# 5; Time; 4 hr; incubation at room temperature
# 6; Reagent; 4 uL; [2x] 250 mM NaOH
# 7; Time; 15 sec; centrifuge at 1000 rpm
# 8; Time; 30 min; incubation at room temperature
# 9a; Detection; fluorescence (Read 1: AID); EnVision (PerkinElmer) plate reader, 540 excitation and 590 emission filters
# 9b; Detection; fluorescence (Read 2: UDG); EnVision (PerkinElmer) plate reader, 560 excitation and 665 emission filters
# NOTES (numbers refer to sequence above)
# 1a; Reagents were dispensed in a medium-binding black solid-bottom Greiner plates (789176F) using a BioRptr liquid dispenser. Dispense 3 uL of [4/3x] 1 uM AID (provided by Kohli lab) and [4/3x] 2 U/mL UDG (NEB M0280L) into columns 1, 2, 5 to 48.
# 1b; Dispense 3 uL of [4/3x] 2 U/mL UDG into column 3.
# 1c; Dispense 3 uL of [4/3x] 1 uM AID into column 4.
# 2a; Compound (7-points [uM]: 0.64; 3.2; 16; 80; 400; 2,000; 10,000; […]) double pin-transferred (Dip Factor = 2) using the Kalypsys (Wako USA) pintool equipped with a 1536 pinhead for a final concentration range of 7.32 nM - 114 uM.
# 2b; 10 mM Aurintricarboxylic Acid (Sigma A1895) (ATA, 8-point, n = 2, 1:2.5 dilution in column 2) double pin-transferred (Dip Factor = 2) using the Kalypsys (Wako USA) pintool equipped with a 1536 pinhead for a [final] range of 186 nM - 114 uM.
# 3; Room temperature incubation.
# 4; Dispense 1 uL of substrate mixture from the Kohli lab [4x] […] DJC20 and [4x] 250 nM DJC23 into columns 1 to 48 .
# 5; Room temperature incubation.
# 6; Dispense 4 uL of substrate mixture [2x] 250 mM NaOH into columns 1 to 48.
# 7; Centrifugation step to remove bubbles.
# 8; Room temperature incubation
# 9a; Fluorescence signal (column label AID) was read using the EnVision plate reader. […]
row,Compound,outcome
1,CCN1CCN(c2cc(C)c3cc(NC(=O)/C=C/c4cccc(Cl)c4)ccc3n2)CC1,inactive
2,CCOc1ccc(Nc2sc(C(=O)c3ccc(F)cc3)c(N)c2S(=O)(=O)c2ccc(C)cc2)cc1,inactive
3,CCc1ccccc1N(C)C(=O)c1sc2nc3n(c(=O)c2c1C)CCCCC3,inactive
4,COc1ccc(CNC(=O)c2cnn3c(C)c(Cc4c(F)cccc4Cl)c(C)nc23)cc1,inactive
5,COc1ccc(C(=O)c2cn(Cc3ccccc3F)c3ccc(F)cc3c2=O)cc1,inactive
6,CCCCCCSc1nc(N)c2c3c(sc2n1)CCCC3C (stereo not given),inactive
7,Cc1nc2c(C(=O)NCCc3ccc(Cl)cc3)cnn2c(C)c1Cc1ccc(F)cc1,inactive
8,Cc1cccc(N2C(=O)N(CC(=O)C(C)(C)C)c3ccccc3S2(=O)=O)c1C,inactive
9,COc1ccccc1OCCn1c(C(C)Oc2ccccc2)nc2ccccc21 (stereo not given),inactive
10,CCOc1ccccc1NC(=O)CN1C(=O)CC(c2ccc(OC)c(OC)c2)Sc2ccccc21 (stereo not given),inactive
11,CCC(C(=O)N1CCN(c2cc(C)ccc2C)CC1)n1nc(C)n2c(cc3occc32)c1=O (stereo not given),inactive
12,COc1ccc(-n2c(Cc3ccccc3)nnc2SCc2nc(-c3ccccc3C)no2)cc1,inactive
13,COc1ccc(N2C(=O)CSC23C(=O)N(Cc2cccc(C(F)(F)F)c2)c2ccccc23)cc1 (stereo not given),inactive
14,Cc1nc2cc(-c3ccccc3)nn2c(C)c1CCC(=O)N1CCN(c2ccc(F)cc2)CC1,inactive
15,COc1ccc(C)cc1N(C)C(=O)c1sc2nc3n(c(=O)c2c1C)CCCCC3,inactive
16,Cc1oc(-c2ccccc2Cl)nc1CS(=O)CC(=O)N1CCN(c2cccc(C(F)(F)F)c2)CC1 (stereo not given),inactive
17,Cc1ccc2onc(CC(=O)N3CCN(c4cc(Cl)ccc4C)CC3)c2c1,inactive
18,CCn1cc(C(=O)NCCc2ccc(OC)c(OC)c2)c(=O)c2cc(S(=O)(=O)N(C)C3CCCCC3)ccc21,inactive
19,CC(C)c1ccc(NC(=O)c2ccc3c(O)c(S(=O)(=O)c4ccccc4)c(=O)[nH]c3c2)cc1,inactive
20,CCn1cc(S(=O)(=O)c2ccc(C)cc2C)c(=O)c2cc(F)c(N3CCCC3)cc21,inactive
21,Cc1cccc(CNC(=O)c2oc3c(c2C)-c2nn(Cc4ccccc4Cl)cc2CC3)c1,inactive
22,COc1ccc(N2CCN(C(=O)c3cc4c(-c5ccccc5F)nn(C)c4s3)CC2)cc1,inactive
23,CCc1cccc(-n2c(C)nc3c(cnn3-c3ccc(Cl)cc3)c2=O)c1,inactive

row,Compound,outcome
1,CCOc1ccc(-c2nc(CSCC(=O)N3CCN(c4cccc(C(F)(F)F)c4)CC3)c(C)o2)cc1,inactive
2,Cc1ccc(-n2ncc(C(=O)NCCc3ccccc3)c2C2CCN(C(=O)OC(C)(C)C)CC2)c(C)c1,inactive
3,CCn1cc(C(=O)NCCc2ccc(OC)c(OC)c2)c(=O)c2cc(S(=O)(=O)N3CCC(C)CC3)ccc21,inactive
4,COc1cc2nc(NC(=O)c3ccc(S(=O)(=O)N4CCc5ccccc54)cc3)sc2cc1OC,inactive
5,Cc1ccc2oc(C(=O)NCC(c3ccc(Cl)cc3)N3CCOCC3)c(C)c2c1 (stereo not given),inactive
6,N=c1n(CCN2CCCCC2)c2ccccc2n1CC(O)COc1ccc(Cl)cc1Cl (stereo not given),inactive
7,CCCCN(CC)CCNC(=O)c1cc2c(=O)oc3ccc(C)cc3c2s1,inactive
8,O=C(Nc1ccc(F)cc1F)c1ccc2c(O)c(S(=O)(=O)c3ccc(Cl)cc3)c(=O)[nH]c2c1,inactive
9,CCC(C(=O)Nc1cc(Cl)ccc1OC)n1nc(-c2ccccc2)ccc1=O (stereo not given),inactive
10,CCCNC(=O)c1cnn2c(C)c(Cc3c(C)cc(C)cc3C)c(C)nc12,inactive
11,CCc1ccc(NC(=O)CSc2nccn2-c2cccc(C)c2C)cc1,inactive
12,Cc1c(Cl)cccc1-n1ncc(C(=O)NCc2cccs2)c1C1CCN(C(=O)OC(C)(C)C)CC1,inactive
13,Cc1nc2ccccc2n1CCc1nc2c3ccccc3nc(SCC(=O)Nc3ccc(C(C)C)cc3)n2n1,inactive
14,COc1ccc(NC(=O)c2c(NC(=O)c3ccc(Br)cc3)sc3c2CCCC3)cc1,inactive
15,Cc1ccccc1Cc1c(C)nc2nc(SCC(=O)NCCc3ccc(Cl)cc3)nn2c1C,inactive
16,COCCCNC(=O)c1oc2c(c1C)-c1nn(Cc3cccc(Cl)c3)cc1CC2,inactive
17,Cc1cccc(-n2c3nc(=O)[nH]c(=O)c-3cc3ccc(Cl)cc32)c1C,inactive
18,Cc1cc(N)c(-n2cc3c(c2-c2ccc(Br)cc2)c(=O)n(C)c(=O)n3C)cc1C,inactive
19,Cc1cccc(Cn2nnc3c(=O)[nH]c(C4CCCN(C(=O)c5ccc(C(C)(C)C)cc5)C4)nc32)c1 (stereo not given),inactive
20,COc1ccc(CCN2CCC(CNC(=O)c3cnn(-c4cccc(Cl)c4)c3C3CCN(C(=O)OC(C)(C)C)CC3)CC2)cc1,inactive
21,COc1cc(NC(=O)CCc2c(C)nc3c4c(C)cc(C)nc4nn3c2C)cc(OC)c1,inactive
22,CCOC(=O)c1ccc(-c2ccc(/C=C(\C#N)c3nc4ccc(C)cc4[nH]3)o2)cc1,inactive
